In paper PMC4336329 (PLoS ONE, 2015):
Screen size: about 310,000 compounds; about 14,000 (4.5%) showed an effect of 50% or more. Effects have a minus sign here. What follows is part of a selection rich in strong results, with near analogues and random picks from the rest.

Each molecule was assayed against human ether-à-go-go-related gene (hERG) potassium channel (human, UniProt Q12809) (assay: primary screen, population patch clamp on CHO cells stably expressing hERG; higher = less effect of the substance).
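Note: peak tail current of the secondary pulse compared with the same well before compound.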

Chain of human ether-à-go-go-related gene (hERG) potassium channel (Q12809 whole entry, looked up): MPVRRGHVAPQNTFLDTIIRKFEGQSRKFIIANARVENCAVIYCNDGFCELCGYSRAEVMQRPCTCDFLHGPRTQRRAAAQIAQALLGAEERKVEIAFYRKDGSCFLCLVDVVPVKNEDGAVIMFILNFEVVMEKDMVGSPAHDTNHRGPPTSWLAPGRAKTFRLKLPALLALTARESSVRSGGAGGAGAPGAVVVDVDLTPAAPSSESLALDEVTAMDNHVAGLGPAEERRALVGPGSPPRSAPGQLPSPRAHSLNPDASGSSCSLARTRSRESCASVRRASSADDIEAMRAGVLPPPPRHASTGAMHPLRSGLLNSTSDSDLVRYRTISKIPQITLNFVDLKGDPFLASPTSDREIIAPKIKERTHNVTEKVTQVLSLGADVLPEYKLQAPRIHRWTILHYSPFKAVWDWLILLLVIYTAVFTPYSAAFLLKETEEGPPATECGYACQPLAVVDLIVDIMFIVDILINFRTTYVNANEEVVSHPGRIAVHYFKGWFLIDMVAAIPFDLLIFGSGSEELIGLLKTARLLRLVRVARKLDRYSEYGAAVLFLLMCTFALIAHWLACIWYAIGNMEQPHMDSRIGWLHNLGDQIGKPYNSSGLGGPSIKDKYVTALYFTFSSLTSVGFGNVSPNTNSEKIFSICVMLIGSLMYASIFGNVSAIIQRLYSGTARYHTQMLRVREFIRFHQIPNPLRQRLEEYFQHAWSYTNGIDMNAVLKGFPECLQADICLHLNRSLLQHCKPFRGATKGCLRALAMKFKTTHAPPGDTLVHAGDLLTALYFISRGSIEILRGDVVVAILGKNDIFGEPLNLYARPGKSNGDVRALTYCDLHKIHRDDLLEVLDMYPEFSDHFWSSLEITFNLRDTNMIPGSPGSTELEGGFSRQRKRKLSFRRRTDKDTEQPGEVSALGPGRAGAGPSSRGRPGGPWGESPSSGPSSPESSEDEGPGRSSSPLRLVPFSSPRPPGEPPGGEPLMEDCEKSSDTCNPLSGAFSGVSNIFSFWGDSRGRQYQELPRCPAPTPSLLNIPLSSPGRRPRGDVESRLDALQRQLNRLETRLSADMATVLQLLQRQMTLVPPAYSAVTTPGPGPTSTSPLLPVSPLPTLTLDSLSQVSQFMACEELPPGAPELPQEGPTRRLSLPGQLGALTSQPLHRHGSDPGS

Row | SMILES | hERG current change (%, negative = inhibition) at 10uM
1 | O=C(CCCn1c(=S)[nH]c2ccccc2c1=O)N1CCCCC1 | -10.4%
2 | COC(=O)c1cc(S(=O)(=O)NCc2cccs2)c[nH]1 | 19.1%
3 | O=C(Cn1cccc1C(=O)c1ccccc1)NCCCN1CCc2ccccc2C1 | -74.1%
4 | O=C(NCc1ccccc1)C1CCN(S(=O)(=O)c2cc([N+](=O)[O-])ccc2Cl)CC1 | -7.61%
5 | COc1ccc(-n2c(-c3ccc(Cl)cc3)c[n+]3c2CCc2ccccc2-3)cc1.[Br-] | -78.4%
6 | CC(=O)Nc1cc(NC(C)=O)cc(-c2nc3ccccc3[nH]2)c1 | 3.84%
7 | COc1ccc(C2=NN(C(=O)c3ccco3)C(c3cc4ccccc4nc3Cl)C2)cc1 (stereo not shown) | 8.45%
8 | Cc1cccc(NC(=O)CN2CCN(C(=O)C(C)Oc3ccc(C#N)cc3)CC2)c1C (stereo not shown) | -76.9%
9 | CCOC(=O)C1=C(C)NC(=O)C(C(N)=O)C12CCCCC2 (stereo not shown) | 12.4%
10 | CC(C)CCN1CCN(Cc2c(F)cccc2Cl)CC1CCO (stereo not shown) | -21.6%
11 | C=C1CCN(c2ccc(C(=O)NCc3ccc(OC)cc3)cc2[N+](=O)[O-])CC1 | -7.55%
12 | COc1ccc(C(C(O)C(=O)c2c[nH]c3ccccc23)N2CCN(c3ccccc3)CC2)cc1 (stereo not shown) | -13.8%
13 | CCN1CCCC1CNC(=O)CN(C)S(=O)(=O)c1ccc(Cl)cc1 (stereo not shown) | -21.6%
14 | CN1CCN(c2ccc(NC(=O)COc3ccc4ccccc4c3)cc2)CC1 | -17.3%
15 | Cc1cc(Cl)ccc1OCCCC(=O)N1CCCCC1 | -14.2%
16 | O=C(CNC(=O)c1cccs1)NCC(=O)OCc1ccc(Cl)cc1 | -17.5%
17 | CCc1cccc(OCCCn2ccnc2)c1.O=C(O)C(=O)O | -25.7%
18 | COc1ccc(-n2nc(C(=O)NCC(=O)N3CCN(c4ccccc4OC)CC3)c3ccccc3c2=O)cc1OC | -34.5%
19 | Cc1ccc(C(=O)NNC(=O)c2ccc(-n3cncn3)c([N+](=O)[O-])c2)cc1 | 12.2%
20 | COC(=O)c1ccc(-c2noc(CN(Cc3ccccn3)CC3CCCO3)n2)cc1 (stereo not shown) | -75%
21 | CCCn1c(=O)c(C(=O)c2ccccc2)nc2ccccc21 | -27.4%
22 | O=C(Nc1ccccc1)C(Cc1cccs1)c1nn[nH]n1 (stereo not shown) | -0.965%
23 | COc1ccccc1OCC(=O)N(Cc1nc(-c2ccccc2)no1)C(C)C | -12%
24 | COc1ccc(C(=O)NCCSc2ccc(C)cc2)cc1 | -11%
25 | N#C/C(=C\c1ccccc1)C(=O)Nc1ccccn1 | 12.7%
26 | CNCCCC1c2ccccc2C=Cc2ccccc21.Cl | 13.2%

Row | SMILES | hERG current change (%, negative = inhibition) at 10uM
27 | Cc1nn(C)cc1C1C(C#N)=C(N)N(c2ccc(F)c([N+](=O)[O-])c2)C2=C1C(=O)CCC2 (stereo not shown) | 11%
28 | FC(F)(F)c1cc(-c2ccc(Cl)cc2)nc(NCc2cccnc2)n1 | 3.07%
29 | Cc1cccc2c(CC(=O)Nc3ccccc3)noc12 | -0.38%
30 | Cn1c(SCC(=O)c2ccccc2)nnc1C1COc2ccccc2O1 (stereo not shown) | -11.9%
31 | O=C(NCc1nc2ccccc2[nH]1)C1=C[C@H](c2coc3ccccc3c2=O)C[C@H](OCCCCO)O1 | -50.7%
32 | Nc1c(C(=O)c2ccc(Cl)cc2)sc2c1c(=O)[nH]c(=O)n2-c1ccccc1 | -24.2%
33 | CS(=O)(=O)c1ccc(C(=O)NCc2ccccc2F)cc1 | 6.24%
34 | COc1ccc(NC(=O)C(=O)NCCN2CCN(C(=O)C(c3ccccc3)c3ccccc3)CC2)cc1 | -20.8%
35 | CCCCNC(=O)CC1N=C2c3ccccc3N=C(SCC(=O)Nc3cccc(C)c3)N2C1=O (stereo not shown) | -52.6%
36 | COc1cccc(NC(=O)c2ccccc2N2C(=O)C3C4C=CC(C4)C3C2=O)c1 (stereo not shown) | -1.23%
37 | COc1cccc2cc(C(C)N(CCCN3CCOCC3)C(=O)Nc3ccccc3)oc12 (stereo not shown) | -16.9%
38 | O=C(Nc1cc(C(=O)N2CCCC2)ccc1N1CCCC1)c1ccccc1F | -74.6%
39 | CCOC(=O)c1c(S(=O)(=O)NCc2cccs2)c(C)n(C)c1C | -12.1%
40 | CC(=O)c1nc(N2C(=O)CC(Cc3cccc(C)c3)C2=O)sc1C (stereo not shown) | -16.3%
41 | O=C(Cn1c(-c2ccccc2)noc1=O)NCc1ccccc1 | 6.47%
42 | Nc1c(C(=O)NCC2CCCO2)c2nc3ccccc3nc2n1-c1ccccc1 (stereo not shown) | 2.35%
43 | Cc1cc(C)nc(CCNC(=O)c2cc(COc3c(F)cccc3F)on2)n1 | 4.72%
44 | CCCCCn1c(NC2CCCCC2)nc2c1c(=O)[nH]c(=O)n2C | -17.6%
45 | Cc1cc(C)c2c(=O)n(CC(=O)NCCCN3CCN(c4ccccc4F)CC3)sc2n1 | -55.3%
46 | CC(=O)N/C(=C/c1ccc(OC(F)F)cc1)C(=O)O | 3.4%
47 | Cc1ccc(N2CCN(CC(O)COc3ccccc3)CC2)cc1 (stereo not shown) | -50.9%
48 | CCC(C)(C)C1CCC2(CC1)NC(=O)N(CC(=O)NCCc1c[nH]c3ccccc13)C2=O (stereo not shown) | -20.3%
49 | COCC(C)NC(=O)CSc1nc2ccccc2n1CCc1ccccc1 (stereo not shown) | -8.53%
50 | COc1cc(CC(=O)OCC(=O)c2ccc3c(c2)OCCO3)cc(OC)c1OC | -58.6%
51 | COc1ccc(N=C2SCC(c3ccc(C)cc3)=NN2CCO)cc1 | -9.63%
52 | C/C=C/c1ccc(OCC(=O)N2CCc3cc(OC)c(OC)cc3C2)c(OC)c1 | -12.4%
